# High-throughput results from PubChem.
# 3T3 cytotox: kills NIH 3T3 cells; NIH 3T3 viability, CellTiter-Glo ATP luminescence, 48-72 h; Potency, µM (top dose mostly 96.7 µM), inactives show top-dose activity change, negative = cytotoxicity, actives largely listed as inhibitors; 4.3% of 94,000 active; AID 1345082; further: nearly all actives have a fitted effect of over 55% in size
#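 Viability of NIH 3T3 cells after 48 or 72 hr compound treatment at 37 °C was assessed by CellTiter-Glo, with luminescence imaged following a 10 min room-temperature step.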
# HEK293 tox: kills HEK 293 cells. HEK 293 viability, ATP luminescence (CellTiter-Glo), 48-72 h. Potency, µM (titrated, usually from 115 µM), for the others: at the highest dose activity change, negative = cytotoxicity, hits mostly inhibitors. 6.6% of 94,000 active; further: nearly all actives have a fitted effect of over 60% in size
#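 HEK 293 cells at 250 cells/well were exposed to compounds by pintool transfer for 48 or 72 hr at 37 degree Celsius, 5% CO2. Viability was read as ATP-coupled luminescence with CellTiter-Glo after 10 min at room temperature.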
# Luciferase inh: inhibitors of firefly (Photinus pyralis) luciferase | P08659 | purified P. pyralis luciferase, luminescence, biochemical | AID 1347043 | Potency, µM (titrated, usually from 115 µM), actives largely listed as inhibitors | 2.5% of 76,000 active; further: nearly all actives have a fitted effect of over 65% in size
#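 FLuc 10nM, D-luciferin 10uM, ATP 10uM, Mg acetate 10mM, Tris acetate pH 7.5, Tween/BSA; cpd qHTS; enzyme added last; CCD luminescence.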
# NPR1 antag: antagonists of human natriuretic peptide receptor Npr1. P16066. HEK293 hNpr1 GloSensor cGMP, ANP-stimulated luminescence. Potency, µM (top dose mostly 46.3 µM), inactives show at the top dose activity change, negative = inhibition, most hits filed as inhibitors. 1.6% of 76,000 active. AID 1347048; calls by dose curve; further: nearly all actives have a fitted effect of over 60% in size
# Target sequence (P16066 whole entry, looked up): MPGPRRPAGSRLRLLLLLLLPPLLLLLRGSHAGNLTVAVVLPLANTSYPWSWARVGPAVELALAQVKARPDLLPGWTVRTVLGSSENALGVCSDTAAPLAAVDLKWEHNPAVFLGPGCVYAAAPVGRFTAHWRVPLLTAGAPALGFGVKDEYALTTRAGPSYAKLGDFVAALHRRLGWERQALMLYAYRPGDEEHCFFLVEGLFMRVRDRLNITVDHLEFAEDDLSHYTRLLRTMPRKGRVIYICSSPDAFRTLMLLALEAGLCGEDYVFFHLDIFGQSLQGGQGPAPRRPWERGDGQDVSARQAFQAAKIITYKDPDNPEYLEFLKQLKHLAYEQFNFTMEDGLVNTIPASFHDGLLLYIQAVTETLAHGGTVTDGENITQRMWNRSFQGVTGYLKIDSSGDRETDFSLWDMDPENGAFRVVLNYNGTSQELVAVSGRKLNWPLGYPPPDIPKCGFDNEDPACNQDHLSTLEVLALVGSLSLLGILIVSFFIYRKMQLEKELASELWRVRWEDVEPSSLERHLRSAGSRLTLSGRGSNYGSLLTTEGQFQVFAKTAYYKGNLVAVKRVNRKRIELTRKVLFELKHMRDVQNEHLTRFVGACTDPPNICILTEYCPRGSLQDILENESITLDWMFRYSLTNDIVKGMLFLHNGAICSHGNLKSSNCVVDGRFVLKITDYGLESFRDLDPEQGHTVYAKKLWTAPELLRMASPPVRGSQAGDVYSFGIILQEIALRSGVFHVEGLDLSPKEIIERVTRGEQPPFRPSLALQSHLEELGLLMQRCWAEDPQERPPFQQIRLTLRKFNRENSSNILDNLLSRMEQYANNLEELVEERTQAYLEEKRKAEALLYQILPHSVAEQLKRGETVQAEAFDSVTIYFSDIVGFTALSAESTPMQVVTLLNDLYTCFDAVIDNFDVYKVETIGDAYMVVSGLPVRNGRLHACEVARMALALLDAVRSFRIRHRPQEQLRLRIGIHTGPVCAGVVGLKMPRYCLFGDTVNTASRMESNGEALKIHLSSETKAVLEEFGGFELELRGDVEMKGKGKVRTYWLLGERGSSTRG
#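 Compound pre-incubated 30 min at room temperature on GloSensor-loaded HEK293 cells stably carrying hNpr1 and the pGS-40F cGMP biosensor. Stimulation uses hNppA at 0.1 nM final; luminescence is taken at baseline and 20 min post-agonist.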
# Active calls of the source: *; i = inactive; ? = inconclusive; · = no result given; ! = a repeat was not active; [ ] = dose if it differs, or a comment. Sampled rows, rich in hits. Any-hit rate of the full collection: about 11%. Unless noted, the call rests on the fitted dose curve; in most records, active means well fitted curve in the direction sought with a large enough effect; inconclusive means small, poorly fitted or top-dose-only effect, or another doubt; inactive means no such curve, though single readings can be large; an effect the other way counts as inactive or inconclusive. On the % scale 0 is the no-effect control and ±100 the full control effect; potency means the concentration at half of the fitted maximal effect.
SMILES,3T3 cytotox,HEK293 tox,Luciferase inh,NPR1 antag
Cc1nnc(N2CCC(CO)(CN3CCCC3)CC2)c2ccccc12,-1%,-22%,i,-1%
CCOC(=O)N1CCC(Oc2cnc3c(ccn3-c3cncnc3)c2)CC1,10µM*,-23%[172 µM],i,-8%[70.6 µM]
O=C(NCC1CN(CC2CC2)CC12CN(c1ccccc1)C2)Nc1ccccc1 (stereo not given),100µM*,?,i,-1%[70.6 µM]
Cc1ccc(S(=O)(=O)N2CCCC(Cn3cnc4cccnc43)C2)cc1F (stereo not given),-35%,-28%,i,-19%
Cc1nc(C)c(C(=O)N2CC(Oc3ccccc3-c3nc(C4CC4)no3)C2)s1,?,89µM*,i,-2%
Cc1ccccc1N1CCN(C(=O)c2ccc3c(c2)N(C)C2CCCCCN2C3=O)CC1 (stereo not given),?,45µM*,i,0%
COc1cccc(C(O)c2nc(C(=O)Nc3ccc(OC)c(OC)c3)c(C)o2)c1 (stereo not given),-24%[138 µM],?,25µM*,3%[70.6 µM]
O=C(c1cccc2[nH]ccc12)N1CCC(n2cc(-c3nc(-c4ccccc4)no3)nn2)CC1,?,28µM*,i,?
Cc1ccc(C2Cn3nnc(C(=O)N4CCC(C(=O)Nc5cc(F)cc(F)c5)CC4)c3CO2)cc1 (stereo not given),i,-6%,28µM*,-13%
COCCN[C@@H]1C[C@@H]2c3[nH]c4ccccc4c3C[C@@H](C(=O)OC)N2[C@H](c2ccc(Cl)c(F)c2)C1,14µM*,?,i,?
O=C(NCC1CC1)c1ccc2nnc(Cc3ccco3)n2c1,-32%[138 µM],5%[172 µM],·,·
COc1ccc(-c2cnc3n[nH]c(-c4ccccc4)c3n2)cc1,79µM*,89µM*,i,-1%[70.6 µM]
Oc1cccc(Nc2cnc3ccc(-c4ccc(F)cc4)nn23)c1,?,?,20µM*,-18%[70.6 µM]
Cc1ncc(CN2CCCC2C(=O)Nc2ccc(-c3cccc(F)c3)cc2)[nH]1 (stereo not given),?,?,i,-2%
COc1cccc(C(=O)NC2CCN(c3ccnc4ccnn34)CC2)c1,?,35µM*,·,·
COCCn1c(C)cc(C(=O)N2CCCC(Cc3noc(-c4cnccn4)n3)C2)c1C (stereo not given),-21%,-27%,i,16%
COCCn1c(C)cnc1CC1CCCN(S(=O)(=O)c2ccccc2)C1 (stereo not given),-33%,?,·,·
COc1ccc(-c2nc(C(C)C)nc3c2CN([S+](=O)([O-])c2cccc(OC)c2)CC3)cc1,?,?,i,8%
CCC(=O)N1CCc2c(C(=O)NCc3ccc(OC)cc3)cccc21,-16%,-17%,i,-2%
COc1ccccc1-c1ccc(CN2CCC(NC(=O)c3ccc(C(F)(F)F)cc3)C2)cc1 (stereo not given),?,25µM*,·,·
O=C1Nc2ccccc2CC12CCN2Cc1ccc(OC(F)(F)F)cc1 (stereo not given),?,45µM*,i,-15%
O=C(NC1CCCCC1)O[C@@H]1CO[C@H]2[C@@H]1OC[C@@H]2n1nnnc1Sc1ncccn1,-8%[174 µM],-11%[172 µM],i,6%[70.6 µM]
COc1ccccc1-c1ccc(CN2CCCCC2C(=O)NCC(F)F)cc1 (stereo not given),45µM*!,?,·,·
COc1cccc(N2C(=O)NC(=NC3CCCCC3)C23CCCN(Cc2cccnc2)C3)c1 (stereo not given),?,-17%,·,·
CSc1ccc2cc(CN(C)CCO)c(-c3ccc(Cl)cc3)nc2c1,?,?,i,3%
SMILES,3T3 cytotox,HEK293 tox,Luciferase inh,NPR1 antag
COc1ccc(CN2CCNc3cc(-c4ccccc4)ncc3C2)cc1O,?,89µM*,i,-16%[70.6 µM]
Cc1ccc(-c2nccn3cc(C(=O)NCC(C)C)nc23)cc1,?,40µM*,i,-8%
O=C(C[C@@H]1CCNC[C@@H]1Cc1cc(-c2ccc(F)cc2)on1)Nc1ccccc1,35µM*,40µM*,i,-14%[70.6 µM]
O=C(NCc1ccncc1)[C@@H]1C[C@@H](c2ccc(F)cc2)N(CCOc2ccccc2)C1,?,?,i,-15%[70.6 µM]
COC(=O)[C@@H]1Cc2c([nH]c3ccccc23)[C@H]2C[C@@H](N3CCOCC3)C[C@@H](c3ccccc3)N21,?,?,i,-9%
COc1cccc(-c2c(C(=O)NCC(C)C)nc3sccn23)c1,-22%[138 µM],-6%[172 µM],·,·
O=C1c2cnc(-c3ccncc3)nc2OCCN1c1ccccc1,-23%[138 µM],?,?,-5%[70.6 µM]
O=C(C1CCCC1)N1CCN(Cc2ccccc2-c2cccnc2)CC1,?,50µM*,·,·
Fc1cccc(-c2cnc([C@@H]3COCCN3C3CCCCC3)[nH]2)c1,-23%[138 µM],?,i,5%[70.6 µM]
COc1ccc(Nc2ccnc(N3CCN(C(=O)Nc4ccccc4)CC3)n2)cc1,?,25µM*,·,·
CNC(=O)c1cc(C)nc2onc(C3CCCN(C(=O)c4ccccc4Cl)C3)c12 (stereo not given),-23%,1%,·,·
CC(C)C[C@@H]1N[C@H](C(=O)NCC2CC2)Cc2c[nH]c3cccc1c23,?,35µM*,i,-23%[70.6 µM]
COc1ccccc1CN1C[C@@H]2C(=O)N(Cc3ccc4c(c3)OCO4)C(=O)[C@@H]2C1,-17%,-4%,i,-1%
Oc1cccc(-c2cc(-c3cccnc3)c3cncn3c2)c1,25µM*,56µM*,?,-27%[70.6 µM]
Cc1ccc(-c2ncc(C(=O)NCCN(C)C3CCCCC3)c(-c3ccncc3)n2)cc1,25µM*,20µM*,i,1%
COc1ccc(C(=O)N2CC[C@@H]3COCCN(C)[C@@H]3C2)c(OC)c1,1%,?,22µM*,-11%
Cn1ccc2c(C(=O)NCc3cccnc3)nc(-c3ccc(CO)cc3)cc21,45µM*,-2%[172 µM],i,0%[70.6 µM]
CC(C)(C)C(Cn1ccnc1)NC(=O)c1cc(COc2ccc3c(c2)CCCC3)on1 (stereo not given),20µM*,25µM*,?,-14%
O=C(NC1CCN(c2cc(-c3ccccc3)[nH]n2)CC1)c1ccsc1,-6%,79µM*,?,-19%
Cc1cc(Cl)ccc1S(=O)(=O)N1CCCC(Cn2c(C)nc3cccnc32)C1 (stereo not given),11µM*,20µM*,i,?
Cc1cc2cc(-c3c(C)noc3C)nc(N3CCCC3)c2o1,?,?,i,4%[70.6 µM]
CN(Cc1cccnc1)C1CN(C(=O)c2cccn2C)C1,-1%,i,·,·
COC(=O)c1ccc2nc(C[C@@H]3C[C@@H](C(C)C)[C@H](CNC(=O)C(C)C)C=C3C)[nH]c2c1,?,?,i,0%[70.6 µM]
CC1(C)[C@H](Cc2cc(COc3ccccc3)on2)C[C@@H]1NC(=O)C1CCC1,?,35µM*,i,?
Cc1ccccc1-c1cc(C(=O)NCCc2cnc[nH]2)c2c(c1)N(C)CCO2,100µM*,?,i,-3%[70.6 µM]
